Results filed as inconclusive are left out. Active and inactive are the calls of the source. Calls come from the whole dose curve; as a rule, active = well fitted curve in the direction sought with a large enough effect; inconclusive = small, poorly fitted or top-dose-only effect, or another doubt; inactive = no such curve, though single readings can be large; an effect the other way counts as inactive or inconclusive.
Columns and labels:
[1] = target: Glutathione peroxidase 1 (Homo sapiens) (UniProt P07203); assay: Primary qHTS Assay for Inhibitors of Recombinant Selenoprotein Glutathione Peroxidase 1 (GPX1) (AID 1845191); note: nearly all actives have a fitted effect of over 65% in size; for activity, negative = inhibition: % is set by controls: 0 for no effect and ±100 for the full control effect
Chain of Glutathione peroxidase 1 (Homo sapiens) (P07203 whole entry, looked up): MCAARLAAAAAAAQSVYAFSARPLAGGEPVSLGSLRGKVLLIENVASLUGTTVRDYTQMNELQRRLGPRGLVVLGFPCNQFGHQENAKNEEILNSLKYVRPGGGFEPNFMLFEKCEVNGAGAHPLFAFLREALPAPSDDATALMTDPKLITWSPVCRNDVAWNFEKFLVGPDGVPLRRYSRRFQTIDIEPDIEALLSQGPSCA
Outline: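 GPX1 10 nM, GR 100 nM, GSH 1 mM, NADPH 0.5 mM, CHP 0.5 mM (final). 30-min cpd preincubation, RT. Ex340/Em450 read t=0, t=15 min.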

[2] = target: Phospholipid hydroperoxide glutathione peroxidase GPX4 (Homo sapiens) (UniProt P36969); assay: Primary qHTS Assay for Inhibitors of Recombinant Selenoprotein Glutathione Peroxidase 4 (GPX4) (AID 1845192); note: nearly all actives have a fitted effect of over 65% in size; for activity change, negative = inhibition: series mostly up to about 50 µM; % is set by controls: 0 for no effect and ±100 for the full control effect
Chain of Phospholipid hydroperoxide glutathione peroxidase GPX4 (Homo sapiens) (P36969 whole entry, looked up): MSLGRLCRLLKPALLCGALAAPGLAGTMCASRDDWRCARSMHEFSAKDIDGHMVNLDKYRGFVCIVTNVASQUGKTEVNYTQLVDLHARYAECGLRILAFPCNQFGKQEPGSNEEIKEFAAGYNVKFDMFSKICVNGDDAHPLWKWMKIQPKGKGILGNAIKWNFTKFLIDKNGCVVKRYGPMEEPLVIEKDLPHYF
Outline: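 qHTS, GR-coupled: GPX4 200 nM + cpd 30 min RT → GSH 1 mM, NADPH 0.5 mM, GR 100 nM → CHP 0.5 mM start; fluor 340/450 at t0 and t15 min; no-enzyme wells as control.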

[3] = target: Luciferin 4-monooxygenase (Photinus pyralis) (UniProt P08659); assay: Primary firefly luciferase (FLuc) qHTS assay for identification of artifact compounds. (AID 1845220); note: nearly all actives have a fitted effect of over 60% in size; note: potency is the fitted concentration of half-maximal effect;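 for activity change, negative = inhibition: series mostly up to about 54 µM; plate controls were DMSO vehicle for no effect and no enzyme for full effect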
Outline: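 qHTS, 15 min compound preincubation with substrate (10 uM luciferin, 10 uM ATP) at RT, then 10 nM FLuc; 5 min; luminescence; % inhibition vs no-enzyme/DMSO controls, 4-parameter Hill fit.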

[4] = Primary fluorescence-based thiol-reactive (MSTI) qHTS assay for identification of artifact compounds. (AID 1845221);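 note: series mostly up to about 54 µM; thiol-reactive compounds lower the probe fluorescence signal; nearly all actives have a fitted effect of over 65% in size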
Outline: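 First, 4 uM MSTI in 2% DMSO/PBS pH 7.4 was dispensed; next, compounds were added; then plates sat 1 h at room temperature without light. Finally, emission at 598 nm was recorded.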

[5] = tested on: Nanoluciferase (engineered Oplophorus gracilirostris luciferase); assay: Primary Nanoluciferase (NLuc) qHTS assay for identification of artifact compounds. (AID 1845222); note: series mostly up to about 54 µM
Outline: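 Luminescence read-out of secreted NLuc in S16 cell conditioned medium (1:55); compounds tested with 15 min RT preincubation, then Nano-Glo substrate 1:100, 5 min. % inhibition vs no-enzyme and DMSO controls, 4-parameter Hill fit.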

[6] = Primary redox qHTS assay for identification of artifact compounds. (AID 1845223);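 note: 0% = DMSO and 100% = reference compound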
Outline: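 Redox-cycling detection via DTT (250 uM final) oxidation coupled to Amplex Red (25 uM)/HRP (250 mU/mL) in HBSS. 15 min preincubation plus 30 min after DTT, room temperature. Ex/Em 525/598 nm; 4-parameter Hill fit against DMSO and 10 uM DA3003.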

C/C=C/C=C/C=C/C(=O)O[C@@H]1C=C(CO)C(O)(C(=O)OC)[C@@]2(C)CCCC(C)(C)C12 (stereo partly drawn)
inactive: Potency [1] | Potency [2] | Potency [3] | Potency [4] | Potency [5] | Potency [6]

Nc1ncnc2c1nc(Cl)n2C1OC2COP(=O)(O)OC2C1O (stereo not drawn)
inactive: Potency [1] | Potency [2] | Potency [3] | Potency [4] | Potency [5] | Potency [6]

Nc1nc(OCc2cc(Br)cs2)c2[nH]cnc2n1
inactive: Potency [1] | Potency [2] | Potency [3] | Potency [4] | Potency [5] | Potency [6]

Cc1ccc(C2(C(=O)N3CCC(n4nc(-c5ccccc5)oc4=O)CC3)CC2)cc1
inactive: Potency [1] | Potency [2] | Potency [3] | Potency [4] | Potency [5] | Potency [6]

O=C(Nc1ccc(N2C(=O)[C@@H]3[C@H](C2=O)[C@@H]2C=C[C@H]3C2)c(Cl)c1)c1ccccn1
active: Potency [3] 19 µM
inactive: Potency [1] | Potency [2] | Potency [4] | Potency [5] | Potency [6]

Cc1c(OCc2cccc(-c3ccc(C(=O)O)cc3)c2)cc2c(c1C)C(=O)C(C1CCCC1)C2 (stereo not drawn)
inactive: Potency [1] | Potency [2] | Potency [3] | Potency [4] | Potency [5] | Potency [6]

CCCCOc1ccc(S(=O)(=O)n2c(C)nc3ccccc32)cc1
inactive: Potency [1] | Potency [2] | Potency [3] | Potency [4] | Potency [5] | Potency [6]

CCCC(Nc1nc(-c2ccc(NC(=O)NCC)c(OC)c2)ncc1C)c1cccnc1 (stereo not drawn)
inactive: Potency [1] | Potency [2] | Potency [3] | Potency [4] | Potency [5] | Potency [6]

CC(=O)O[C@@H]1C[C@@]23C[C@@]24CC[C@H](O[C@@H]2OC[C@H](O)[C@H](O)[C@H]2O)C(C)(C)[C@@H]4CC[C@H]3[C@]2(C)[C@@H](O)C34O[C@H](C[C@@H](C)[C@@H]3[C@@]12C)[C@@H](C(C)(C)O)O4
inactive: Potency [1] | Potency [2] | Potency [3] | Potency [4] | Potency [5] | Potency [6]

CC(C)(C)c1ccc(C(=O)Nc2cc(Cl)c(Br)cc2C(=O)O)cc1
inactive: Potency [1] | Potency [2] | Potency [4] | Potency [5] | Potency [6]
active: Potency [3] 6.75 µM

N[C@@H]1c2cccnc2[C@H](OC(=O)N2CCC(n3c(=O)[nH]c4ncccc43)CC2)CC[C@H]1c1cccc(F)c1F
inactive: Potency [1] | Potency [2] | Potency [3] | Potency [4] | Potency [5] | Potency [6]

C/C=C(/C)C(=O)OC1CC(C)(C)CC2C3=CCC4C5(C)CCC(O[C@@H]6O[C@H](C(=O)O)[C@@H](O)[C@H](O)[C@H]6O[C@@H]6O[C@H](CO)[C@H](O)[C@H](O[C@@H]7OC[C@H](O)[C@H](O)[C@H]7O[C@@H]7O[C@H](CO)[C@@H](O)[C@H](O)[C@H]7O)[C@H]6O)C(C)(C)C5CCC4(C)C3(C)C(O)C(O)C12CO (stereo partly drawn)
inactive: activity, negative = inhibition [1] -3.11% [at 9.52 µM] | activity change, negative = inhibition [2] -1.81% [at 9.73 µM] | activity change, negative = inhibition [3] 1.87% [at 11.6 µM] | activity change, negative = thiol reactive [4] 199% [at 11.5 µM] | activity, negative = inhibition [5] 4.03% [at 11.6 µM] | redox activity (% of DA3003) [6] 15.7% [at 11.5 µM]

O[C@@](Cc1ncc(CC2(C(F)(F)F)CC2)[nH]1)(c1ccc(-n2cccn2)cc1)C(F)(F)F
inactive: Potency [1] | Potency [2] | Potency [3] | Potency [4] | Potency [5] | Potency [6]

Reference: PubChem BioAssay (NCATS)
